Results filed as inconclusive are left out. Calls of active or inactive are those of the source. The call rests on the fitted dose curve; in most records, active means well fitted curve in the direction sought with a large enough effect; inconclusive means small, poorly fitted or top-dose-only effect, or another doubt; inactive means no such curve, though single readings can be large; an effect the other way counts as inactive or inconclusive.
Legend:
[1] = qHTS of pediatric cancer cell lines to identify multiple opportunities for drug repurposing: Primary screen for NB1643 cells (AID 1347099); further: nearly all actives have a fitted effect of over 50% in size; further: potency means the concentration at half of the fitted maximal effect
Summary of the method: (§1)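 Viability was measured as metabolically active cells after 48 hours of treatment, read by CellTiter-Glo luminescence. Compounds were tested at multiple final concentrations, giving concentration-response curves.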

[2] = qHTS of pediatric cancer cell lines to identify multiple opportunities for drug repurposing: Primary screen for OHS-50 cells (AID 1347103); further: nearly all actives have a fitted effect of over 40% in size; further: potency means the concentration at half of the fitted maximal effect
Summary of the method: (§2)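 Cells (500-1,000/well) rested 5 h, then received compounds for 48 h; metabolically active cells were measured by CellTiter-Glo luminescence. Final concentrations spanned up to 46 µM (MIPE, 11-point) or 0.59 nM-46 µM (NPC, 8-point) in primary screens, 11-point in follow-ups.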

[3] = qHTS of pediatric cancer cell lines to identify multiple opportunities for drug repurposing: Primary screen for control Hh wild type fibroblast cells (AID 1347106);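 further: series mostly up to about 46 µM; a drop in luminescence marks cytotoxicity and a rise apparent proliferation; nearly all actives have a fitted effect of over 55% in size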
Summary of the method: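 Viability after 48 h compound treatment at 37C, 500-1,000 cells/well, read as ATP luminescence with CellTiter-Glo. Primary screens used 11-point (MIPE, 0.78 nM-46 µM) or 8-point (NPC, 0.59 nM-46 µM) final concentrations; follow-up screens used 11-point dilutions.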

[4] = qHTS of pediatric cancer cell lines to identify multiple opportunities for drug repurposing: Primary screen for Rh18 cells (AID 1347102); further: nearly all actives have a fitted effect of over 65% in size; further: potency means the concentration at half of the fitted maximal effect
Summary of the method: as §2

[5] = qHTS of pediatric cancer cell lines to identify multiple opportunities for drug repurposing: Primary screen for RD cells (AID 1347104); further: nearly all actives have a fitted effect of over 55% in size; further: potency means the concentration at half of the fitted maximal effect
Summary of the method: as §1

[6] = qHTS of pediatric cancer cell lines to identify multiple opportunities for drug repurposing: Primary screen for MG 63 (6-TG R) cells (AID 1347105); further: nearly all actives have a fitted effect of over 50% in size; further: potency means the concentration at half of the fitted maximal effect
Summary of the method: as §1

[7] = qHTS of pediatric cancer cell lines to identify multiple opportunities for drug repurposing: Primary screen for Rh30 cells (AID 1347107); further: series mostly up to about 46 µM; nearly all actives have a fitted effect of over 75% in size
Summary of the method: as §2

[8] = qHTS of pediatric cancer cell lines to identify multiple opportunities for drug repurposing: Primary screen for Rh41 cells (AID 1347108); further: nearly all actives have a fitted effect of over 70% in size; further: potency means the concentration at half of the fitted maximal effect
Summary of the method: as §1

[9] = qHTS of pediatric cancer cell lines to identify multiple opportunities for drug repurposing: Primary screen for LAN-5 cells (AID 1347100); further: potency means the concentration at half of the fitted maximal effect
Summary of the method: as §2

[10] = qHTS of pediatric cancer cell lines to identify multiple opportunities for drug repurposing: Primary screen for BT-12 cells (AID 1347101); further: nearly all actives have a fitted effect of over 25% in size; further: potency means the concentration at half of the fitted maximal effect
Summary of the method: as §2

Measured: Potency

CC[C@]12CCCN3CCc4c(n(c5ccccc45)C(=O)C1)[C@@H]32
active: [2] 27.6 µM
inactive: [1] | [3]

O=[N+]([O-])c1ccc(/C=N\O)o1
not listed: [1] | [9] | [10]
inactive: all other assays above

CCc1oc2ccccc2c1C(=O)c1cc(I)c(O)c(I)c1
inactive: [9] | [10] | [4] | [6] | [8]

CCCCCCCCCCCCCC[N+](C)(C)Cc1ccccc1
active: [9] 21.1 µM | [10] 6.92 µM | [2] 4.37 µM | [5] 21.1 µM | [8] 18.8 µM

Oc1ccc(Cl)cc1Cc1cc(Cl)ccc1O
active: [1] 9.44 µM | [10] 27.6 µM | [2] 9.78 µM | [5] 21.1 µM | [6] 16.8 µM

CCc1oc2ccccc2c1C(=O)c1cc(Br)c(O)c(Br)c1
inactive: [9] | [10] | [4] | [3] | [7] | [8]

O=C(Nc1ccccc1)OCC(CN1CCCCC1)OC(=O)Nc1ccccc1 (centres undefined)
active: [5] 29.9 µM
inactive: [1] | [3] | [7]

C[C@]12CCC(=O)C=C1C=C[C@@H]1[C@@H]2CC[C@@]2(C)[C@H]1CC[C@@]21CCC(=O)O1
active: [2] 15.5 µM
inactive: [4] | [6] | [3]

N[C@H](C(=O)O)[C@@H](O)c1ccc(O)c(O)c1
not listed: [4] | [7] | [9]
inactive: all other assays above

C#C[C@]1(O)CC[C@H]2[C@@H]3CCC4=Cc5oncc5C[C@]4(C)[C@H]3CC[C@@]21C
inactive: [1] | [6] | [3] | [7] | [8]
active: [2] 24.6 µM

C#C[C@]1(OC(C)=O)CC[C@H]2[C@@H]3CCC4=C/C(=N/O)CC[C@@H]4[C@H]3CC[C@@]21CC
inactive: [10] | [6] | [3] | [7]
active: [9] 23.7 µM

CCCCCN=C(N)N/N=C/c1c[nH]c2ccc(OC)cc12
active: [9] 26.6 µM | [10] 13.8 µM | [4] 9.44 µM | [2] 11 µM | [5] 7.5 µM

CCOc1ccccc1C(N)=O
not listed: [1] | [5]
inactive: all other assays above

O=C(c1ccc(F)cc1)C1CCN(CCn2c(=S)[nH]c3ccccc3c2=O)CC1
inactive: [9] | [4] | [6] | [8]

CCCCCCCCCCCCCCC[C@H](O)[C@@H](N)CO
not listed: [4] | [7] | [9]
inactive: all other assays above

O=C(CCCN1CC=C(n2c(=O)[nH]c3ccccc32)CC1)c1ccc(F)cc1
inactive: [4] | [6]
active: [1] 26.6 µM

CN1CCc2cccc3c2[C@H]1Cc1ccc(O)c(O)c1-3
active: [9] 11.9 µM
inactive: [6] | [3]

O=C(Oc1cccc2cccnc12)c1ccccc1
active: [10] 6.17 µM
inactive: [3]

O[C@@H](c1cc(C(F)(F)F)nc2c(C(F)(F)F)cccc12)[C@H]1CCCCN1
active: [10] 15.5 µM | [2] 21.9 µM | [5] 23.7 µM | [6] 26.6 µM
inactive: [3]

— PubChem BioAssay (NCATS)
